# PubChem BioAssay (NCI)
# About 83,000 compounds went through this panel and 20% of them were active in at least one assay; those are over-represented in the sample as a whole.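 Step 1: grow cells in 96-well plates. Step 2: add test compound at a single concentration. Step 3: incubate 48 h. Step 4: record percent growth.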 The source made the active and inactive calls. The calls were made as follows: active = growth percent below 10; inactive = the rest.
# How the values were obtained:
# Assay in all cases: NCI-60 one-dose screen, 48 h (100 = growth as untreated, 0 = no growth, -100 = all killed)
# Settings in all cases: 10 µM unless noted
# HCT-15 colon = test system: HCT-15 colon
# HT29 colon = test system: HT29 colon
# SNB-75 CNS = test system: SNB-75 CNS
# SNB-19 CNS = test system: SNB-19 CNS
# U251 CNS = test system: U251 CNS
# PC-3 prostate = test system: PC-3 prostate
# SK-MEL-5 melanoma = test system: SK-MEL-5 melanoma
# UACC-62 melanoma = test system: UACC-62 melanoma
# LOX IMVI melanoma = test system: LOX IMVI melanoma
# SK-MEL-2 melanoma = test system: SK-MEL-2 melanoma
# EKVX NSCLC = test system: EKVX NSCLC
# SN12C renal = test system: SN12C renal
# UO-31 renal = test system: UO-31 renal
# TK-10 renal = test system: TK-10 renal
# ACHN renal = test system: ACHN renal
# A498 renal = test system: A498 renal
# CCRF-CEM leukemia = test system: CCRF-CEM leukemia
# MOLT-4 leukemia = test system: MOLT-4 leukemia
# SK-MEL-28 melanoma = test system: SK-MEL-28 melanoma
# CAKI-1 renal = test system: CAKI-1 renal
SMILES,growth (HCT-15 colon),growth (HT29 colon),growth (SNB-75 CNS),growth (SNB-19 CNS),growth (U251 CNS),growth (PC-3 prostate),growth (SK-MEL-5 melanoma),growth (UACC-62 melanoma),growth (LOX IMVI melanoma),growth (SK-MEL-2 melanoma),growth (EKVX NSCLC),growth (SN12C renal),growth (UO-31 renal),growth (TK-10 renal),growth (ACHN renal),growth (A498 renal),growth (CCRF-CEM leukemia),growth (MOLT-4 leukemia),growth (SK-MEL-28 melanoma),growth (CAKI-1 renal)
NC(N)=Nc1ccc(Oc2cccc(NC(N)=Nc3ccc(Cl)c(C(F)(F)F)c3)c2)cn1,85.8% (inactive),28.9% (inactive),69.3% (inactive),16.6% (inactive),25.6% (inactive),13.4% (inactive),31.9% (inactive),40.2% (inactive),-59.8% (active),59.5% (inactive),65.5% (inactive),25.2% (inactive),78.9% (inactive),69.3% (inactive),88.3% (inactive),36.7% (inactive),23.9% (inactive),23.6% (inactive),,
COc1cc(-c2nc(SC(C)C)n(C(C)C)c(=O)c2C#N)ccc1OCc1ccccc1,73.8% (inactive),91.2% (inactive),82.4% (inactive),83.8% (inactive),32.7% (inactive),73.1% (inactive),,90.4% (inactive),62.1% (inactive),,81.3% (inactive),16.2% (inactive),56.8% (inactive),42.1% (inactive),32.5% (inactive),,33% (inactive),22.1% (inactive),96.8% (inactive),54.8% (inactive)
Cc1nn(-c2ccccc2)c2ncnc(N/N=C/c3ccccc3)c12,85.4% (inactive),89.1% (inactive),82.9% (inactive),84.4% (inactive),85% (inactive),85.2% (inactive),92.2% (inactive),90.6% (inactive),105% (inactive),104% (inactive),89.6% (inactive),81% (inactive),75.3% (inactive),113% (inactive),85.8% (inactive),74.1% (inactive),88.3% (inactive),87.1% (inactive),,102% (inactive)
COc1ccc(S(=O)(=O)NCCCNc2nccc(-c3cn(C(C)(C)C)nc3-c3ccc(Cl)c(OC)c3)n2)cc1,78.5% (inactive),81% (inactive),50.5% (inactive),96.3% (inactive),98.9% (inactive),58.3% (inactive),85.8% (inactive),61.2% (inactive),72.7% (inactive),89.7% (inactive),47.2% (inactive),57.1% (inactive),44.5% (inactive),60.3% (inactive),84.6% (inactive),58.7% (inactive),,60.6% (inactive),,25.5% (inactive)
Cc1ccc(C(=O)NN2C(=O)/C(=C/C=C/c3ccco3)SC2=S)cc1,91.6% (inactive),110% (inactive),94.5% (inactive),94.9% (inactive),98.7% (inactive),92.2% (inactive),,85.3% (inactive),99.7% (inactive),,95.4% (inactive),94.7% (inactive),88.6% (inactive),118% (inactive),107% (inactive),,103% (inactive),40.7% (inactive),94.4% (inactive),91.4% (inactive)
O=S(=O)(NCCNc1nccc(-n2cnc3ccccc32)n1)c1ccc(C(F)(F)F)cc1,60.7% (inactive),68% (inactive),46.8% (inactive),69.8% (inactive),69.6% (inactive),45.5% (inactive),8.48% (active),42.4% (inactive),57.4% (inactive),67.8% (inactive),34.7% (inactive),72.5% (inactive),39.9% (inactive),63.4% (inactive),60.8% (inactive),56.6% (inactive),57.6% (inactive),45.2% (inactive),,43.1% (inactive)
CN1CCC(n2cc(Nc3ncc4c(=O)n(-c5c(Cl)cccc5Cl)cc(Br)c4n3)cn2)CC1,17.1% (inactive),6.54% (active),17.1% (inactive),41.7% (inactive),27.6% (inactive),51.3% (inactive),,77.8% (inactive),11.9% (inactive),,57.4% (inactive),20.7% (inactive),22.2% (inactive),47% (inactive),24% (inactive),,8.75% (active),13% (inactive),63.4% (inactive),20% (inactive)
